PubChem BioAssay (NCI)
The panel holds about 83,000 compounds, 20% with a hit somewhere; the sample as a whole holds those more often.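 Values shown are percent growth following 48 h exposure of cells in 96-well plates to a single concentration of compound; below 10 was considered active.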 Calls of active or inactive are those of the source.

system: UO-31 renal; experiment: NCI-60 one-dose screen, 48 h (100 = growth as untreated, 0 = no growth, -100 = all killed); conditions: 10 µM

Structure (SMILES) | growth
O=C1/C(=C/c2ccc(O)cc2)Oc2ccc(Cl)cc21 | 38.5% (inactive)
COc1cc(C(=O)n2nc(N)c3c(C)cc(C)nc32)cc(OC)c1OC | 84.7% (inactive)
C#Cc1ccc(-n2c(/C=C/c3cc(OC)c(OC)c(OC)c3)nc3ncccc3c2=O)cc1 | 45.8% (inactive)
COC(=O)[C@]12CC[C@@H](C)[C@H](C)[C@@H]1C1=CC[C@@H]3[C@@]4(C)C[C@@H](O)[C@H](O)[C@@](C)(CO)[C@@H]4[C@H](O)C[C@@]3(C)[C@]1(C)CC2 | -52.2% (active)
COc1ccc(-c2nc(SCC(=O)c3ccc(Br)cc3)[nH]c(=O)c2C#N)cc1 | 86.3% (inactive)
COc1ccc(C2C=C(c3ccc(Cl)c(Cl)c3)N=C3SC(C)=CN32)cc1 (stereo not given) | 77.5% (inactive)
CCOc1nc(-c2ccccc2)cc2c(O)c(C(=O)NC(C)C)[nH]c(=O)c12 | 80.2% (inactive)
S=c1c2ncccc2c(-c2ccccn2)nn1Cc1ccccn1 | 82.2% (inactive)
Nc1cc(O)cc(O)c1 | 97.8% (inactive)
COc1c(-c2c3sc(=O)[nH]c3nc3c2c(=O)[nH]n3C(C)C)cc2c(c1OC)OCO2 | 78.9% (inactive)
Cc1c(C(=O)N[C@H](CO)Cc2ccccc2)[nH]c2ccc(Cl)cc2c1=O | 98.2% (inactive)
COc1cc(Cn2c(-c3ccccc3)c(Cl)c3c2-c2oncc2CC3)cc(OC)c1 | -7.99% (active)
C/C=C\COc1cc(C)c(Cl)cc1Cl | 84.8% (inactive)
CCOC(=O)CNC(=O)Nc1ccc(Oc2ccc(NC(=O)NCC(=O)OCC)cc2)cc1 | 83.2% (inactive)
c1ccc(COCC[P+](c2ccccc2)(c2ccccc2)c2ccccc2)cc1 | 46.9% (inactive)
CCOC(=O)C1=C(Nc2ccc(OC)cc2)C(N)=NC1=N | 57.1% (inactive)
NC(=O)C1CCCN(Cc2c[nH]c3ccccc23)C1 (stereo not given) | 75.4% (inactive)
CC(=O)n1nc(C(=O)OC(C)(C)C)c2cc(F)c(F)cc21 | 92.6% (inactive)

Structure (SMILES) | growth
Cc1cc(Cl)ccc1Nc1nc(C(F)(F)F)ccc1C(=O)N/N=C/c1ccccc1Cl | 7.23% (active)
CN1/C(=C\C(I)C(I)C2=[N+](C)c3ccccc3C2(C)C)C(C)(C)c2ccccc21 (stereo not given) | -1.6% (active)
N#C/C(=C/c1cc([N+](=O)[O-])ccc1Cl)C(N)=O | 72.7% (inactive)
CCCCCCCCCCCC(=O)NCCCN(C)C | 85% (inactive)
CCc1nn2c(-c3cc(OC)c(OC)c(OC)c3)c(-c3cc(OC)c(OC)c(OC)c3)nc2s1 | 81.7% (inactive)
CCN1CCN(c2nc(NNC(=O)c3cccc(OC)c3)nc(N3CCN(C(c4ccccc4)c4ccccc4)CC3)n2)CC1 | 27.5% (inactive)
CCCCOCCOCCOCc1cc2c(cc1Br)OCO2 | 76.7% (inactive)
CCCCCCCCCCCCCC[n+]1ccccc1 | 5.61% (active)
Cc1cc(C)c2nc(C)c(C)[n+]([O-])c2c1 | 88.3% (inactive)
Clc1cc(Cl)c(OCCCCCCN2CCNCC2)c(Cl)c1 | 73.2% (inactive)
COc1ccc(NC(=O)c2sc3nc4c(cc3c2N)C(O)CCC4)cc1 (stereo not given) | 86.4% (inactive)
Cc1cc(C(C)(C)CC(C)(C)C)ccc1OCCOCC[N+](C)(C)Cc1ccccc1 | 65.4% (inactive)
CCCCCC(=O)N1c2ccccc2NC2=C(C(=O)CC(c3ccc(OC)c(OC)c3)C2)C1c1ccc(C(F)(F)F)cc1 (stereo not given) | 44.9% (inactive)
COc1cc(C2C(C#N)=C(c3c[nH]c4ccccc34)Nc3nc(N)[nH]c(=O)c32)cc(OC)c1OC (stereo not given) | 79.3% (inactive)
COc1ccc(-c2nc(-c3nc4ccc(C)cc4[nH]3)c3ccccn23)cc1 | 14.4% (inactive)
COCCOC(=O)NC(=O)Nc1ccc(/C(=N/O)c2ccc(Cl)cc2)cc1 | 36.8% (inactive)
CC(C)c1ncc(CO)n1Cc1c(Cl)cccc1Cl | 90.1% (inactive)
